Inhibition data for 69 compounds are collected here from PubChem BioAssay AID488841 (Sanford-Burnham Center for Chemical Genomics, 2010).

About 380 (27%) of roughly 1,400 compounds were called active. The list shows a part of the results. Values without a mark were called inactive.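 How the source made its calls: active means mean inhibition above 50% across duplicate retests at 10 µM; inactive means the rest.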

The assay is described as follows: inhibition of NALP1/ASC/caspase-1 reporter signal in yeast, confirmation, NALP1 inhibitor project, S. cerevisiae, luminescence, single concentration (AID 488841).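 Further: plate controls were DMSO in galactose medium for no effect and cells in plain SD medium for full effect.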 To be noted: S. cerevisiae NALP1/ASC/Caspase-1 reporter, beta-gal luminescence; at 10 µM; active compounds read high.
For the compound `O=c1oc2ccccc2nc1/C=C(O)/C=C/c1ccc(F)cc1`, the inhibition (as a rule, the share of the control response that was lost under treatment) is 33.8%.

For `O=C1/C(=C\c2cccnc2)CN(Cc2ccccc2)C/C1=C\c1cccnc1`, the inhibition was 22.2%.

`Fc1ccc(NC(=S)N2CCSC2c2cccs2)cc1` (centres undefined): the inhibition is 17.1%.

Turning to `COc1ccc(-c2csc3ncnc(Oc4cccc5ccc(C)nc45)c23)cc1`, the inhibition is 67.6% (active).

On to `Cc1ccc(C(=O)/C=C/c2ccc3c(c2)OCO3)o1`, for which the inhibition is 23.9%.

On to `Cc1ccc(NCC(=O)Nc2c(C)n(C)n(-c3ccccc3)c2=O)cc1S(=O)(=O)N(C)C`, for which the inhibition was 15.9%.

With `O=[N+]([O-])c1cc(C(F)(F)F)ccc1NCCc1c[nH]c2ccc(O)cc12`, the inhibition was 51.8% (active).

As to `Cc1ccccc1Cn1c(=N)n(CC(=O)c2ccc([N+](=O)[O-])cc2)c2ccccc21`, the inhibition is 49.5%.

For the compound `CCOC(=O)Nc1ccc2c(C)cc(=O)oc2c1`, the inhibition is 41.3%.

For the compound `Cc1ncc(S(=O)(=O)c2ccccc2)c(-c2ccccc2Cl)n1`, the inhibition is 10.2%.

Regarding `c1ccc2sc(Sc3ncnc4sccc34)nc2c1`, the inhibition was 44.2%.

Take `Clc1ccc2c(N/N=C/c3ccc(Br)cc3)ccnc2c1`: the inhibition is 47.6%.

With `COC(=O)Cn1nc(-c2ccccc2)c2ccccc21`, the inhibition was 99.7% (active).

On to `O=[N+]([O-])c1ccc(-c2ccn[nH]2)o1`, for which the inhibition is 39%.

Take `C=CCNCCOc1ccc(C(C)(C)c2ccccc2)cc1`: the inhibition was 60.4% (active).

On to `c1cnc2c(c1)ccc1cccnc12`, for which the inhibition was 40.4%.

As for `Cc1ccc(C)c(NC(=O)CSc2nnc(-c3ccccc3)o2)c1`, the inhibition is 32.8%.

In the case of `COc1ccccc1NC(=O)C1=C(C)NC(=O)NC1c1cccs1` (centres undefined), the inhibition was 27.1%.

Take `CNCc1ccccc1Sc1cc(O)ccc1O`: the inhibition was 26.8%.

Consider `COC(=O)Nc1nc(C)c(C(=O)c2ccccc2)s1`, for which the inhibition was 44.9%.

As for `COc1ccccc1N1CCN(C(=O)CSc2ncnc3scc(-c4ccccc4)c23)CC1`, the inhibition is 47.8%.

On to `CCN(CC)c1ccc(N=Cc2ccc([N+](=O)[O-])o2)cc1`, for which the inhibition is 64.2% (active).

Turning to `O=C(NC(CO)Cc1ccc([N+](=O)[O-])cc1)C(Cl)Cl` (centres undefined), the inhibition was 29.8%.

Take `COC(=O)c1ccc(Oc2ccc(S(=O)(=O)N3CCCCC3)cc2N)cc1`: the inhibition is 92.3% (active).

As to `C=CCNCCOCCSc1ccc(Cl)cc1`, the inhibition was 45.3%.

Turning to `COc1ccc(OC)c(S(=O)(=O)Nc2ccc(O)c3ccccc23)c1`, the inhibition is 32.9%.

For the compound `Cc1ccn2cc(-c3ccc(NC(=O)c4ccco4)cc3)nc2c1`, the inhibition is 82.7% (active).

For the compound `COC(=O)/C=C/C(=O)N1CCN(c2cccc(Cl)c2)CC1`, the inhibition is 54.7% (active).

Consider `O=C(O)c1cccnc1C(=O)N1CCc2c([nH]c3ccccc23)C1C(F)(F)F` (centres undefined), for which the inhibition is 0.7%.

As for `CN(C)CCNC(=O)COc1ccc(Cl)cc1Cl`, the inhibition is 25.2%.

Turning to `CCC(C)c1ccccc1NC(=O)CN1CCN(C/C=C/c2ccccc2)CC1` (centres undefined), the inhibition is 46.3%.

As to `COc1ccc(OCCCC(=O)NCCc2ccccc2)cc1`, the inhibition was 60.8% (active).

Consider `CC(C)Cn1c(CN(Cc2ccccc2)Cc2ccccc2)nc2c1c(=O)n(C)c(=O)n2C`, for which the inhibition is 35.5%.

Turning to `COc1ccnc(N2CCN(c3ccccc3)CC2)c1C#N`, the inhibition is 53.9% (active).

Take `O=C(c1ccc(F)cc1)c1cn(Cc2ccc(F)cc2)c2cc3c(cc2c1=O)OCCO3`: the inhibition is 26.4%.

In the case of `CCOC(=O)C1CCCN(Cc2ccc(OCC)cc2)C1` (centres undefined), the inhibition was 41.2%.

Take `COc1cc(OC)c(-c2nnc(-c3ccc(OC)c(OC)c3OC)o2)cc1OC`: the inhibition was 31.9%.

`CC(=O)N1CC[n+]2c(-c3ccc(Cl)cc3Cl)csc21`: the inhibition was 19.1%.

`Cn1nc(NC(=O)C(C)(C)C)c2c(F)cccc21`: the inhibition was 8.45%.

As to `CN(C)c1ccc(N2C(=O)CC(Sc3ccccc3C(=O)O)C2=O)cc1` (centres undefined), the inhibition is 24.6%.

As to `CN(C)c1ccc(N=C/C=C2/N(C)c3ccccc3C2(C)C)cc1`, the inhibition was 47.2%.

On to `O=C(CN1C(=O)C2C3C=CC(C3)C2C1=O)NCCc1ccccc1` (centres undefined), for which the inhibition was 24.9%.

With `CCC(C)c1ccc(OCCn2ccnc2)cc1` (centres undefined), the inhibition was 58.6% (active).

`Cc1ccc(/C(COc2ccccc2O)=N\O)cc1`: the inhibition is 44%.

As to `S=C1SCN(Cc2cccnc2)CN1Cc1cccnc1`, the inhibition is 76% (active).

For `Cc1ccc(N2C(=O)c3ccc(C(=O)O)cc3C2=O)cc1C`, the inhibition is 28.4%.

Take `CCCCOc1ccc(CSC2=NCCN2)cc1[N+](=O)[O-]`: the inhibition was 43.9%.

Consider `CCNC(=S)SCCOc1ccccc1C`, for which the inhibition was 57.5% (active).

`O=c1c2c(C(F)(F)F)cc(C(F)(F)F)nc2[nH]n1-c1ccccc1`: the inhibition was 37.9%.

For the compound `COC(=O)c1ccc(/C=C(\C#N)C(=O)NC(C)c2ccccc2)cc1` (centres undefined), the inhibition is 23.2%.

On to `CC(C)c1nc2sc3c(=O)[nH]c(=S)[nH]c3c2c2c1CCC2`, for which the inhibition was 30.2%.

Consider `Cc1cc(=O)oc2cc(OCC(=O)N3CCN(C(=O)c4ccco4)CC3)ccc12`, for which the inhibition is 21.1%.

With `CC1CCCC/C1=N\Nc1ccc(S(N)(=O)=O)cc1[N+](=O)[O-]` (centres undefined), the inhibition is 30.3%.

On to `CCCc1[nH]n(-c2nc3ccccc3s2)c(=O)c1C=NCC(C)C`, for which the inhibition was 54.1% (active).

For `Cc1cc(OCCN2CCCC2)cc(C(C)C)c1`, the inhibition is 34.4%.

As to `CCCCCCCCCCCCCCCC[n+]1ccc(C(N)=O)cc1`, the inhibition was 81.4% (active).

Turning to `COc1cccc(CNC(=O)CSc2ccc(-c3ccncc3)nn2)c1`, the inhibition was 34.1%.

As for `COCC(=O)n1nc(-c2ccc(Cl)cc2)nc1NCc1ccc(F)cc1`, the inhibition was 49.8%.

Take `Cn1c(=O)c([N+](=O)[O-])c(-n2cnc3ccccc32)c2ccccc21`: the inhibition was 37%.

`CC1CCN(c2nc(CN3CCCCC3)nc3scc(-c4ccccc4)c23)CC1`: the inhibition was 65.5% (active).

Turning to `O=c1cc(CSc2ccc(Cl)cc2)[nH]c2[nH]n(-c3ccccc3)c(=O)c12`, the inhibition was 29.9%.

As to `CN(C)CCCN(C(=O)c1ccc2c(c1)CCCC2)c1nc2ccc(Cl)cc2s1`, the inhibition was 78.2% (active).

Regarding `Cc1ccc2sc(N(CCCN(C)C)C(=O)CCS(=O)(=O)c3ccccc3)nc2c1C`, the inhibition was 88.8% (active).

With `N#CC1=C(N)Oc2n[nH]c(-c3cccs3)c2C1C1CCCCC1` (centres undefined), the inhibition was 35.7%.

Take `Cc1cc(C(C)(C)C)cc(C)c1S(=O)(=O)N1CC(=O)Nc2ccccc21`: the inhibition was 38.6%.

Consider `CCN(CC)S(=O)(=O)c1ccc(NS(=O)(=O)c2cccs2)cc1`, for which the inhibition is 16.4%.

Take `O=C1C=CCC(/C=C/c2ccccc2)O1` (centres undefined): the inhibition is 69.2% (active).

As for `CCOc1c(Cl)cc(CNCC(C)C)cc1OC`, the inhibition was 32.7%.

Turning to `COC(=O)c1cccc(NC(=O)/C=C/c2ccc3c(c2)OCO3)c1`, the inhibition is 60.6% (active).
